Consider twelve molecules from the supplement of paper PMC10515830.

Where a name gives a salt, the structure may show the parent alone.

The assay concerns Danio rerio larvae (5 dpf). As to the kind of experiment: difference in startle response vs DMSO (percentage points); higher = stronger startle than DMSO. The settings on record: 10 µM; exposure time 6 h. An outline of the steps: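 Library compounds were tested at 10 µM final in 100 µL egg water on wild-type 5 dpf zebrafish larvae in 96-well plates for 6 h, with 48 larvae per compound. After 3 h, plates at 28.5 ℃ were imaged every 6 s during a 3-h run of moving lines and 100 ms, 400Hz tones. Behaviours were quantified by Z-LaP Tracker and reported as the compound mean less the vehicle control mean, in percentage points.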
Take `S=c1nc[nH]c2nc[nH]c12` [6-Mercaptopurine (hydrate)]: the “difference in startle response” value came out at 2.46.

Take `OC(c1cc(C(F)(F)F)nc2c(C(F)(F)F)cccc12)C1CCCCN1` (configuration not stated) [Mefloquine (hydrochloride)]: the “difference in startle response” value is -3.76.

Turning to `Nc1nc2c(c(=O)[nH]1)N(C=O)C(CNc1ccc(C(=O)NC(CCC(=O)O)C(=O)O)cc1)CN2` (racemic) [DL-Folinic Acid (calcium salt)], the “difference in startle response” value amounted to 2.87.

Turning to `CCOC(=O)c1ccc(C#Cc2ccc3c(c2)C(C)(C)CCS3)nc1` [Tazarotene], the “difference in startle response” value is -9.42.

With `Nc1nc2c(ncn2COCCO)c(=O)[nH]1` [Acyclovir], the “difference in startle response” value amounted to 2.62.

Regarding `Cc1cc(/C=C/C#N)cc(C)c1Nc1ccnc(Nc2ccc(C#N)cc2)n1` [Rilpivirine], the “difference in startle response” value is -10.5.

Turning to `NCC[C@H](O)C(=O)N[C@@H]1C[C@H](N)[C@@H](O[C@H]2O[C@H](CN)[C@@H](O)[C@H](O)[C@H]2O)[C@H](O)[C@H]1O[C@H]1O[C@H](CO)[C@@H](O)[C@H](N)[C@H]1O` [Amikacin], the “difference in startle response” value was 3.94.

In the case of `C[C@H](Cc1cc2c(c(C(N)=O)c1)N(CCCO)CC2)NCCOc1ccccc1OCC(F)(F)F` [Silodosin], the “difference in startle response” value worked out at 3.54.

Consider `O=C(c1ccc(F)c(F)c1Nc1ccc(I)cc1F)N1CC(O)([C@@H]2CCCCN2)C1` [Cobimetinib], for which the “difference in startle response” value is -2.69.

For `C[N+](C)(C)CC=O` [Betaine Aldehyde (chloride)], the “difference in startle response” value is 1.56.

`CCN(CC)CCNC(=O)c1c(C)[nH]c(/C=C2\C(=O)Nc3ccc(F)cc32)c1C` [Sunitinib (malate)]: the “difference in startle response” value is -2.13.

Take `COc1ccc2c3c1O[C@H]1C[C@@H](O)C=C[C@@]31CCN(C)C2` [Galantamine]: the “difference in startle response” value is -0.28.
